Activity calls are given as the source filed them. Unless noted, no rule for the calls is given here.
Tests used:
[1] = system: Wnt5a (protein binding on small-molecule microarray); test: Wnt5a binders on small-molecule microarray, primary screen, biophysical, 635/667 nm fluorescence (AID 1142); settings: 635 nm fluorescence, higher = more signal;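 also: fluorescence read at 667 nm with signal to noise per printed feature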
[2] = cell viability in Huh7 cells, primary screen, cytotoxicity control for HCV replication inhibitor project, CellTiter-Glo luminescence, basal, 48 h (AID 1143); settings: Huh7 HCV replicon, higher = more signal, called active from +8 up or from −8 down;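 also: Huh7 hepatoma cells carrying a hepatitis C replication reporter with no stimulus; test concentration not given here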
[3] = P. aeruginosa biofilm formation inhibitors, primary screen, PAO1 strain, BacTiter-Glo luminescence, LB-PBS (AID 1144); settings: 12 h, higher = more signal
[4] = CREB reporter modulators without forskolin, primary screen, cell-based, PC12, CRE-LacZ reporter, unstimulated (AID 1145); settings: no forskolin, luminescence, 4.5 h, higher = more signal, called active from +8 up or from −8 down
[5] = CREB reporter modulators under forskolin, primary screen, cell-based, PC12, CRE-LacZ reporter, forskolin-stimulated (AID 1146); settings: luminescence, 4.5 h, higher = more signal, called active from +8 up or from −8 down;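 also: PC12 cells with 6xCRE LacZ reporter stimulated by forskolin 10 µM; beta-galactosidase reporter signal reflecting CREB driven transcription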
[6] = molecular target: Streptavidin (Streptomyces avidinii) (UniProt P22629); test: streptavidin binders on small-molecule microarray, primary screen, artefact control for SMM compound annotation, biophysical, 635/667 nm fluorescence (AID 1147); settings: streptavidin binding, higher = more signal;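 also: signal reflects streptavidin binding to arrayed compounds as a control protein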
Chain of Streptavidin (Streptomyces avidinii) (P22629 whole entry, looked up): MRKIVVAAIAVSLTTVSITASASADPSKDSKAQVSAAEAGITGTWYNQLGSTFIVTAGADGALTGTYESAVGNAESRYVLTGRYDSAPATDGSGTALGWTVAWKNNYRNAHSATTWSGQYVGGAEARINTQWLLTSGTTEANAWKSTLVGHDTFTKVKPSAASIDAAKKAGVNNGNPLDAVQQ

[7] = small-molecule binders of probe aInhba, primary screen, biochemical, small-molecule microarray, 635/667 nm fluorescence (AID 1148); settings: higher = more signal;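 also: score merges 667nm spot fluorescence with signal-to-noise for antibody binding to printed compounds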
Torsin-1A (Homo sapiens) [8] = molecular target: Torsin-1A (Homo sapiens) (UniProt O14656); test: torsin A binders from cell lysate, primary screen, small-molecule microarray, wild-type, 635/667 nm (AID 1149); settings: COS7 hTOR1A-WT lysate, 635 nm fluorescence, higher = more signal
Chain of Torsin-1A (Homo sapiens) (O14656 whole entry, looked up): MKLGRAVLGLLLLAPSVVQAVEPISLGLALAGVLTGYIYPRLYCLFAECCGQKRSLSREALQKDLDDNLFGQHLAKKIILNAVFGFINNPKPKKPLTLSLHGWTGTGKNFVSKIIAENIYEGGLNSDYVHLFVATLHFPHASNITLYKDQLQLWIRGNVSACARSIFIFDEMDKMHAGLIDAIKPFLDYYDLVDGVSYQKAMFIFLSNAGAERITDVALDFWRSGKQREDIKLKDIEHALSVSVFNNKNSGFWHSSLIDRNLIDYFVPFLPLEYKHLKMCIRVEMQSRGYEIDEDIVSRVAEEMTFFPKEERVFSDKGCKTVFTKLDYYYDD

Torsin-1A (Homo sapiens) [9] = molecular target: Torsin-1A (Homo sapiens) (UniProt O14656); test: small-molecule binders of mutant TOR1A in lysate, primary screen, cell lysate, small-molecule microarray, COS7 lysate, 635/667 nm fluorescence (AID 1150); settings: COS7 hTOR1A mutant lysate, 635 nm fluorescence, higher = more signal;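 also: score pools 667 nm emission and signal to noise measuring lysate protein binding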
[10] = system: Sonic hedgehog protein (Shh); test: small-molecule binders of Shh protein, primary screen, biochemical, small-molecule microarray, 635/667 nm fluorescence (AID 1151); settings: small-molecule microarray binding, 635 nm fluorescence; higher = more signal;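 also: Shh protein binding to compounds spotted on small-molecule microarray slides; score combines spot fluorescence intensity with signal-to-noise across triplicate slides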

Row | Compound | composite z-score [1] | z-score [2] | z-score [3] | z-score [4] | z-score [5] | composite z-score [6] | composite z-score [7] | composite z-score (Torsin-1A (Homo sapiens) [8]) | composite z-score (Torsin-1A (Homo sapiens) [9]) | composite z-score [10]
1 | O=C(CS)NCCCCCCNC(=O)[C@@H]1C[C@@H]2C(=O)N3CCC[C@H]3C(=O)N2[C@@H]1c1ccc(O)cc1 | 0.133 | 0.589 (inactive) | 0.178 (inactive) | -0.39 (inactive) | -0.972 (inactive) | -0.974 | -0.129 | 0.971 | 1.1 | 0.881
2 | CCC[C@@H]1C=C(C(=O)O)[C@H](c2ccc(C)cc2)N1S(=O)(=O)c1ccc(C)cc1 | 0.0266 | 0.224 (inactive) | -0.0655 (inactive) | -0.527 (inactive) | 0.348 (inactive) | 0.981 | -0.0087 | 0.837 | 1.38 | -0.65
3 | [N-]=[N+]=NCc1ccccc1C[C@@]1(C(=O)N2CCOCC2)N=C(c2ccc(OCCCO)cc2)O[C@@H]1c1ccccc1CN=[N+]=[N-] | 1.44 | -3.44 (inactive) | -1.02 (inactive) | 1.7 (inactive) | -0.0755 (inactive) | 1.56 | 0.985 | 0.375 | 0.193 | 0.704
4 | CC(=O)NCCCC[C@@H]1NC(=O)[C@@H]2C[C@H](C(=O)NCCCCN(C)C)[C@H](c3ccc(O)cc3)N2C1=O | -0.465 | 0.0068 (inactive) | -1.02 (inactive) | -0.809 (inactive) | -0.174 (inactive) | -0.506 | -0.23 | -0.893 | -0.88 | 0.54
5 | O=C1c2ccccc2[C@@]2(Cc3ccccc3N(Cc3ccccc3)C2=O)[C@H](c2ccc(CO)cc2)N1C1CCCCC1 | 0.149 | 0.608 (inactive) | 0.0703 (inactive) | 0.0924 (inactive) | 0.0935 (inactive) | -0.258 | -0.0933 | 0.177 | -0.269 | 1.08
6 | O=C(OCCF)C1=CCC(c2cccc(Cl)c2)O1 (stereo not given) | 0.236 | -2.33 (inactive) | -0.0826 (inactive) | -0.0137 (inactive) | 0.351 (inactive) | 0.112 | -0.0468 | 1.09 | 2.19 | 0.299
7 | CCCCC(O)C1C=CC2C(=O)N(C3CCCCC3)C(=O)C2N1Nc1ccc(OC)cc1 (stereo not given) | 0.177 | -0.527 (inactive) | -1.47 (inactive) | 0.276 (inactive) | 0.765 (inactive) | 1.54 | 0.0785 | 0.0983 | -0.001 | 0.342
8 | COc1ccc([Si](C)(C)[C@H]2[C@H](CCn3cc(CCO)nn3)O[C@@]3(C(=O)N(Cc4ccc(N5CCOC5=O)cc4)c4ccccc43)[C@@H]2C)cc1 | -0.0483 | -4.12 (inactive) | 9e-05 (inactive) | 0.469 (inactive) | -2.21 (inactive) | -0.0903 | -0.0044 | 0.676 | 0.806 | 1.59
9 | COc1ccc(C(O)C2C=CC3C(=O)N(C)C(=O)C3N2Nc2ccccc2)cc1OCc1ccccc1 (stereo not given) | 0.0512 | 0.142 (inactive) | -0.292 (inactive) | 1.21 (inactive) | -0.389 (inactive) | 0.863 | 0.0528 | 0.155 | 0.992 | -0.237
10 | CCOC(=O)C1=C[C@@H](C(C)C)N(S(=O)(=O)c2ccc(C)cc2)[C@H]1c1ccc(C(C)C)cc1 | 0.336 | -3.48 (inactive) | -0.228 (inactive) | -0.676 (inactive) | 0.359 (inactive) | 1.58 | -0.121 | 1.05 | 0.644 | 0.31
11 | COc1ccccc1CN1C(=O)c2ccccc2[C@@H](C(=O)NCCN2CCOCC2)[C@@H]1c1ccc(CO)cc1 | 0.274 | -0.916 (inactive) | -1.04 (inactive) | 0.001 (inactive) | -1.09 (inactive) | 0.156 | -0.13 | 0.52 | 0.767 | 0.197
12 | CC(C)CNC(=O)[C@@H]1c2ccccc2C(=O)N(Cc2cc(C(F)(F)F)cc(C(F)(F)F)c2)[C@H]1c1ccc(CO)cc1 | -0.0674 | -1.51 (inactive) | 0.788 (inactive) | -0.0512 (inactive) | -1.2 (inactive) | -0.674 | 0.212 | -0.395 | -0.537 | -0.22
13 | O=C1O[C@@H](c2ccccc2)[C@@H](c2ccccc2)N2[C@@H](c3ccc(OCCO)cc3)[C@]3(C(=O)Nc4ccccc43)[C@@H](C(=O)Nc3nc4ccccc4s3)[C@H]12 | 0.441 | -3.3 (inactive) | -1.78 (inactive) | 0.362 (inactive) | -0.278 (inactive) | 1.17 | 0.289 | 1.05 | 1.11 | 1.75
14 | COC(=O)c1ccc(OC)c(/C=C\CC(OC(C)=O)c2ccccc2)c1 (stereo not given) | -0.136 | -1.38 (inactive) | 0.623 (inactive) | 0.479 (inactive) | -0.0792 (inactive) | 3.16 | -0.179 | -0.0525 | -0.165 | 0.539
15 | CN(C)C(=O)[C@]1(CCC(=O)OC(C)(C)C)N=C(c2ccc(OCCCO)cc2)O[C@@H]1c1ccccc1N=[N+]=[N-] | 0.928 | -1.61 (inactive) | 0.878 (inactive) | 0.988 (inactive) | 0.0155 (inactive) | 1.38 | 0.105 | 1.62 | 2.11 | -0.149
16 | Cc1ccc(S[C@]2(C(=O)NC3CC3)CC(=O)N(C3CCCCC3)[C@@H]2c2ccc(CO)cc2I)cc1 | 0.136 | -3.4 (inactive) | -0.128 (inactive) | 0.362 (inactive) | 0.681 (inactive) | 0.936 | -0.0375 | 0.254 | 0.582 | 1.77
17 | O=C1O[C@H](c2ccccc2)[C@H](c2ccccc2)N2[C@H]1[C@@H](C(=O)N1CCN(c3ncccn3)CC1)[C@]1(C(=O)Nc3ccccc31)[C@H]2c1ccc(OCCO)cc1 | 0.505 | -5.5 (inactive) | -2.01 (inactive) | -0.528 (inactive) | -0.222 (inactive) | -0.0363 | 0.0588 | 1.43 | 0.36 | 1.98
18 | O=c1cccc(C=Cc2ccccc2)o1 | -0.276 | -0.273 (inactive) | -0.544 (inactive) | -0.676 (inactive) | 0.801 (inactive) | -0.532 | 0.144 | -0.994 | -0.711 | -0.604
19 | O=C1OCCC=C[C@H]2OC34C=CCN(Cc5ccccc5)C(=O)[C@H]3N(CCCO)C(=O)[C@@H]4C12 (stereo not given in full) | -0.419 | -3.89 (inactive) | -2.36 (inactive) | -1.31 (inactive) | -1.18 (inactive) | -0.399 | -0.128 | -0.8 | -0.586 | -0.174
20 | CC(C)CNC(=O)[C@@]1(c2ccc([N+](=O)[O-])cc2)CC(=O)N(CC23CC4CC(CC(C4)C2)C3)[C@@H]1c1ccc(CO)cc1 | 0.239 | -4.7 (inactive) | 0.677 (inactive) | -0.0888 (inactive) | -1.32 (inactive) | -0.256 | -0.0442 | 1.16 | 0.395 | 1.04
21 | CC(C)(C)N1CC=CC23O[C@@H]4/C=C\CCCOC(=O)C4[C@H]2C(=O)N(CCO)[C@@H]3C1=O (stereo not given in full) | 0.501 | 0.0369 (inactive) | -0.647 (inactive) | -0.492 (inactive) | -0.533 (inactive) | -0.801 | -0.416 | -0.769 | -0.875 | -0.131
22 | [N-]=[N+]=NCc1ccccc1C[C@]1(C(=O)O)N=C(c2ccc(OCCCO)cc2)O[C@H]1c1ccccc1 | 0.0352 | -0.881 (inactive) | -0.556 (inactive) | -0.79 (inactive) | 2.11 (inactive) | 0.807 | 0.0566 | 1.8 | 1.99 | -0.474
23 | Cc1c(NC(=O)CC#N)c(=O)n(-c2ccccc2)n1C | 0.0101 | -2.39 (inactive) | -0.739 (inactive) | -0.671 (inactive) | -0.832 (inactive) | -0.347 | -0.179 | 0.362 | -0.0384 | 0.642
24 | Cc1ccc(S[C@]2(C(=O)NCc3ccccc3)CC(=O)N(Cc3ccccc3Cl)[C@@H]2c2ccc(CO)cc2I)cc1 | -0.657 | -1.68 (inactive) | -1.12 (inactive) | -0.258 (inactive) | 1.72 (inactive) | -0.15 | -0.0963 | -2.03 | -1.65 | 0.262
25 | C=CCC(OC(C)=O)[C@@H]1[C@@H](N(Cc2ccc(-c3cccc(C(F)(F)F)c3)o2)C(=O)c2ccc(C)cc2)c2cc(OCCCO)ccc2N1C(=O)c1ccc(-c2ccccc2)cc1 (stereo not given in full) | 0.0167 | 0.224 (inactive) | -0.747 (inactive) | -0.463 (inactive) | -0.183 (inactive) | 0.535 | 0.0154 | -0.245 | -0.141 | 1.32
26 | C=CC[C@@]1(C(=O)O)N=C(c2ccc(OCCCO)cc2)O[C@@H]1c1ccccc1N=[N+]=[N-] | 0.0886 | -1.41 (inactive) | 0.651 (inactive) | 0.367 (inactive) | -0.432 (inactive) | 1.11 | 0.0697 | -0.115 | 0.251 | -0.203
27 | CCOc1cc(C(O)C2C=CC3C(=O)N(c4ccccc4)C(=O)C3N2Nc2ccc([N+](=O)[O-])cc2)ccc1O (stereo not given) | -0.0182 | -1.04 (inactive) | -0.222 (inactive) | 2.28 (inactive) | 0.507 (inactive) | 0.439 | -0.101 | -0.431 | 0.196 | -0.231
28 | COCCCNC(=O)[C@@]1(C)c2ccccc2C(=O)N(Cc2cc(C(F)(F)F)cc(C(F)(F)F)c2)[C@H]1c1ccc(CO)cc1 | -0.676 | -2.82 (inactive) | -0.417 (inactive) | 0.468 (inactive) | 0.243 (inactive) | -0.673 | -0.0675 | -1.37 | -1.27 | -0.207
29 | C=C(CCCC)C(=O)CC[C@H](OC(=O)c1cccnc1)c1cccc(OCCO)c1 | 0.54 | -0.293 (inactive) | -0.0707 (inactive) | 11 (active) | 0.189 (inactive) | 0.0158 | -0.231 | 0.524 | 0.186 | 1.12

Reference: PubChem BioAssay
